From PubChem BioAssay
MEKK2mut PB1 HTS: signal of MEK5 binding to mutant human MEKK2 PB1 domain; bead flow cytometry, Alexa488-MEK5 binding to MEKK2 mutant; percent response, % at 10 µM; hit rate 0.35% among 290,000; AID 1530; in the data active means percent response above about 24%, passing the limit was not always enough
UBC13 inh: human UBC13 polyubiquitination inhibition | P61088 | UBC13 polyubiquitin chain formation, TR-FRET | inhibition, % at 20 µM | hit rate 0.47% among 330,000 | AID 485273; in the data active means inhibition above about 45%, passing the limit was not always enough
Target sequence (P61088 whole entry, looked up): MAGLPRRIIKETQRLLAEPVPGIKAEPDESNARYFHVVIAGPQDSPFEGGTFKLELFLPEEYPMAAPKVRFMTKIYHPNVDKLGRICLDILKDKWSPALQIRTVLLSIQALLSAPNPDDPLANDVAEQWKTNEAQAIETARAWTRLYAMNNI
MEKK2 WT-MEK5: raises or lowers MEK5 binding to wildtype human MEKK2 PB1 domain; Q9Y2U5; bead flow cytometry, Alexa488-MEK5 binding to MEKK2 WT; actives lie on both sides; binding response (% of control), % at 10 µM; hit rate 1.1% among 290,000; AID 1531; in the data active means binding response below about 67% or above about 130%
MEKK3 PB1 HTS: modulators (inhibitors or enhancers) of MEK5 binding to human MEKK3 PB1 domain; Q99759; bead-based flow cytometry, Alexa488-MEK5 binding to MEKK3; actives lie on both sides; 0 = blocked by unlabeled MEK5, 100 = vehicle; binding response (% of control), % at 10 µM; hit rate 1.4% among 290,000;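 active means binding response more than 3 SD above or below the average of its plate-row segment, actives on both sides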;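 further: Alexa488 bead fluorescence after subtracting the streptavidin-only scavenger bead signal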
Rce1 inhib: yeast Ras-converting enzyme inhibition | yeast membranes, quenched prenylated peptide cleavage fluorescence | calls only | Q03530 | hit rate 0.27% among 290,000 | AID 2563;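 active means fall in fluorescence gain of 50% or more versus controls, with final raw signal at or below 3038400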
Target sequence (Q03530 whole entry, looked up): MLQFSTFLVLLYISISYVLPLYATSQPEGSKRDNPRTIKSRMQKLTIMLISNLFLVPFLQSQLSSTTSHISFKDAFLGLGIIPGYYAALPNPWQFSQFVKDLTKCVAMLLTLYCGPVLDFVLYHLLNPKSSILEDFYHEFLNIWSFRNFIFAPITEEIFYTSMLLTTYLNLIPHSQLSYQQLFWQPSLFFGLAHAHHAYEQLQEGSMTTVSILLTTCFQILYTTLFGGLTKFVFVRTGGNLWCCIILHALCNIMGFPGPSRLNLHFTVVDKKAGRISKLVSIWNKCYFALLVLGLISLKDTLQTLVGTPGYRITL
MEKK2wt confirm: raises or lowers MEK5 binding to wildtype human MEKK2, retest; shares compounds with MEKK3 PB1 HTS; bead flow cytometry, Alexa488-MEK5 binding to MEKK2 WT; actives lie on both sides; binding response (% of control), % at 10 µM; hit rate 2.4% among 5,900; AID 1892; in the data active means binding response below about 16% or above about 210%; inactive means in between
MEKK2mut-MEK5: signal of MEK5 binding to mutant human MEKK2, retest; percent response, % at 10 µM; bead flow cytometry, Alexa488-MEK5 binding to MEKK2 mutant; hit rate 2% among 5,900; shares compounds with MEKK3 PB1 HTS; AID 1893; in the data active means percent response mostly above about 71%, no sharp cut-off; inactive means mostly below about 38%;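 further: higher means compound restores mutant binding toward wildtype level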
MEKK3 confirm: confirmation of inhibitors of MEK5 binding to human MEKK3; shares compounds with MEKK3 PB1 HTS; bead flow cytometry, Alexa488-MEK5 binding to MEKK3; hits give low values; binding response (% of control), % at 10 µM; hit rate 1.8% among 5,900; AID 1894;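 active means binding response below 72% of control, or above a set upper limit, though filed actives all read lower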
Of the large screens only hits and unclear results are named; the others gave an inactive call (follow-up assays come after a bar, where shown); [ ] = dose if it differs, or a comment. This is a sample that favours compounds with a hit; in the whole collection about 2.5% have one here.

COc1ccc(NC(=O)C2CC3CCC2C3)c(OC)c1 (stereo unspecified)	none (no result: MEKK2mut PB1 HTS, MEKK2 WT-MEK5, MEKK3 PB1 HTS)
CCC1=NC(c2ccc(OC)cc2)N(O)C1(C)C (stereo unspecified)	MEKK3 PB1 HTS 80.0[inhibitor] | MEKK2wt confirm inactive | MEKK2mut-MEK5 inactive | MEKK3 confirm inactive
COc1ccc(S(=O)(=O)N2CCCCC2)cc1NC(=O)c1cnc(C)cn1	none (no result: MEKK2mut PB1 HTS, MEKK2 WT-MEK5, MEKK3 PB1 HTS, Rce1 inhib)
CC(C)(C)OC(=O)n1cc(C(=O)c2ccccc2O)cn1	none
C[Si](C)(C)n1ccnc1	none
O=C(CNC(=O)c1ccc(N2C(=O)c3ccccc3C2=O)cc1)OCC(=O)c1cccc2ccccc12	MEKK2 WT-MEK5 4.0[inhibitor], MEKK3 PB1 HTS 2.0[inhibitor] | MEKK2wt confirm inactive | MEKK2mut-MEK5 inactive | MEKK3 confirm inactive
Cn1c(=O)cc(OCCCC(=O)NCc2cccnc2)c2ccccc21	MEKK3 PB1 HTS 48.0[inhibitor] | MEKK2wt confirm inactive | MEKK2mut-MEK5 inactive | MEKK3 confirm inactive
Cc1nn(-c2ccccc2)c(C)c1NC(=O)COC(=O)c1cc(Br)ccc1O	none (no result: MEKK2mut PB1 HTS, MEKK2 WT-MEK5, MEKK3 PB1 HTS)
COc1ccc(/C=C/c2noc(-c3ccccc3O)n2)cc1	MEKK3 PB1 HTS 131 | MEKK2wt confirm inactive | MEKK2mut-MEK5 inactive | MEKK3 confirm inactive
CN(/N=C/c1ccncc1)C1=NCCN1	none
Cc1cc2ccccc2n1CCNC(=O)c1ccc(Br)o1	MEKK3 PB1 HTS 47[inhibitor] | MEKK2wt confirm inactive | MEKK2mut-MEK5 inactive | MEKK3 confirm 53
S=C(Nc1ccccc1)Nc1cc(Cl)ccc1Oc1ccccc1	MEKK3 PB1 HTS 123 | MEKK2wt confirm inactive | MEKK2mut-MEK5 inactive | MEKK3 confirm inactive
COc1cccc(CNC(=O)N2CCN(c3ccccc3)CC2)c1	none
CC(c1ccccc1)N1CCn2c(nc3cc(NC(=O)c4cccs4)ccc32)C1 (stereo unspecified)	MEKK2 WT-MEK5 35[inhibitor], MEKK3 PB1 HTS 19[inhibitor] | MEKK2wt confirm inactive | MEKK2mut-MEK5 inactive | MEKK3 confirm inactive
COc1nc(N(C)C)nc(-n2nnc(C(C)=O)c2C)n1	MEKK2 WT-MEK5 1.0[inhibitor], MEKK3 PB1 HTS 2.0[inhibitor] | MEKK2wt confirm inactive | MEKK2mut-MEK5 inactive | MEKK3 confirm inactive
CS(=O)(=O)N1CCc2cc(C(=O)N3CCCC3)ccc21	MEKK3 PB1 HTS 132 | MEKK2wt confirm inactive | MEKK2mut-MEK5 inactive | MEKK3 confirm inactive
Cc1ccc(NC(=O)C(=O)NCCc2c[nH]c3ccccc23)c(C)c1	none
Cc1[nH]c2ccccc2c1/C=N/NC(=O)c1cccs1	MEKK2mut PB1 HTS 128 | MEKK2wt confirm inactive | MEKK2mut-MEK5 inactive | MEKK3 confirm inactive
N#Cc1cccc(NC(=O)CC2CCCCC2)c1	MEKK2 WT-MEK5 -3.0[inhibitor] | MEKK2wt confirm inactive | MEKK2mut-MEK5 inactive | MEKK3 confirm inactive
CCc1ccc(OCC(=O)N/N=C/c2cc([N+](=O)[O-])ccc2N2CCCCCC2)cc1	MEKK3 PB1 HTS 136.0 | MEKK2wt confirm inactive | MEKK2mut-MEK5 inactive | MEKK3 confirm inactive
Cc1c(CNC2CCC(C)CC2)c(C(=O)O)c(C)n1Cc1ccccc1 (stereo unspecified)	MEKK3 PB1 HTS 140 | MEKK2wt confirm inactive | MEKK2mut-MEK5 inactive | MEKK3 confirm inactive
COCCN1C(=S)N[C@@H](c2cccc(F)c2)C(C(=O)OC)=C1C	MEKK2mut PB1 HTS 37, UBC13 inh 86, MEKK2 WT-MEK5 147 | MEKK2wt confirm inactive | MEKK2mut-MEK5 inactive | MEKK3 confirm inactive
CC(=O)c1cccc(S(=O)(=O)N2CCC(C(=O)Nc3cccc(C(=O)NC4CC4)c3)CC2)c1	none (no result: MEKK2mut PB1 HTS, MEKK2 WT-MEK5, MEKK3 PB1 HTS, Rce1 inhib)
C=CCN(CC(=O)Nc1c(C)cccc1CC)C(=O)SCCC	MEKK3 PB1 HTS 81[inhibitor] | MEKK2wt confirm inactive | MEKK2mut-MEK5 inactive | MEKK3 confirm inactive
CSc1nc(NCCCO)c2c3c(sc2n1)CN(C)CC3	none
c1ccc(CSc2ccc(-c3ccc4c(c3)OCO4)nn2)cc1	none
CC(C)c1ccc(NC(=O)Cc2ccc(NC3=NC4CS(=O)(=O)CC4S3)cc2)cc1 (stereo unspecified)	none
Cc1ccc(NC(=O)COC(=O)COc2cccc3c2OC(C)(C)C3)cc1S(=O)(=O)N1CCOCC1	none (no result: MEKK2mut PB1 HTS, MEKK2 WT-MEK5, MEKK3 PB1 HTS)
CN(CC(=O)NCc1cccs1)S(=O)(=O)c1cccc2nsnc12	MEKK2 WT-MEK5 3.0[inhibitor], MEKK3 PB1 HTS 2.0[inhibitor] | MEKK2wt confirm inactive | MEKK2mut-MEK5 inactive | MEKK3 confirm inactive
CC(Sc1nncs1)C(=O)Nc1ccc(Cl)cn1 (stereo unspecified)	none
OC(CN1CCOCC1)(c1ccccc1)c1ccccn1 (stereo unspecified)	none
CC(C)CN1CCNC(=O)C1CC(=O)NCc1cnn(-c2cccc(F)c2)c1 (stereo unspecified)	MEKK2 WT-MEK5 138 | MEKK2wt confirm inactive | MEKK2mut-MEK5 inactive | MEKK3 confirm inactive
COc1ccc(/C=N/Nc2ncnc3sc(C)c(C)c23)cc1	MEKK3 PB1 HTS 133.0 | MEKK2wt confirm inactive | MEKK2mut-MEK5 inactive | MEKK3 confirm inactive
COc1ccc(/C=N/NC(=O)CCn2nc(C)cc2C)cc1O	none
O=C1C(=O)N(CCCO)C(c2ccc(Br)cc2)/C1=C(\O)c1ccc(Br)cc1 (stereo unspecified)	MEKK2mut PB1 HTS 28 | MEKK2wt confirm inactive | MEKK2mut-MEK5 inactive | MEKK3 confirm inactive
CCS(=O)(=O)N1N=C(c2ccc(NS(C)(=O)=O)cc2)CC1c1ccccc1 (stereo unspecified)	MEKK3 PB1 HTS 32[inhibitor] (no result: MEKK2mut PB1 HTS, MEKK2 WT-MEK5) | MEKK2wt confirm inactive | MEKK2mut-MEK5 inactive | MEKK3 confirm inactive
Cc1ccc(NC(=O)c2c([N+](=O)[O-])c(C(C)(C)C)nn2C)c(C)c1	MEKK3 PB1 HTS 137.0 | MEKK2wt confirm inactive | MEKK2mut-MEK5 inactive | MEKK3 confirm inactive
CCOCCCNC(=O)C(c1ccc(OC)cc1)N(Cc1ccc2c(c1)OCO2)C(=O)c1ccccc1O (stereo unspecified)	none
O=C(O)c1ncn(Cc2ccc(Br)cc2)c1C(=O)O	none
O=C(NCc1ccc(F)cc1)C1Cc2ccccc2CN1C(=O)c1ccco1 (stereo unspecified)	MEKK3 PB1 HTS 69.0[inhibitor] | MEKK2wt confirm inactive | MEKK2mut-MEK5 inactive | MEKK3 confirm inactive
O=C1c2ccccc2C(=O)N1/N=C/c1ccc(Oc2ccc([N+](=O)[O-])cn2)cc1	none
